In ChEMBL document CHEMBL4513216, “Probing the Open Global Health Chemical Diversity Library for Multistage-Active Starting Points for Next-Generation Antimalarials” (ACS Infect Dis, 2020) one finds INHIBITION data, which are given here for 109 compounds.

Screen size: about 65,000 compounds; about 2,100 (3.2%) showed an effect of 50% or more. The median lay at about -52%. The sample as a whole holds a higher share of strong results than the screen did.

The subject of this assay is Plasmodium falciparum. The experiment in a line: Screen against P. falciparum Asexual Blood Stage (ABS), at 5uM. It counts as functional, Dd2. As to conditions: tested at 5 uM.
In the case of `COc1c(CNC2CCN(c3ccccn3)CC2)c(C(C)C)nn1C`, the INHIBITION is 1.28%.
The figure for `COc1ccc(CN2CCOC(CCc3ccnc(N)c3)C2)cc1` (centres undefined) is 38.1%; for `O=C(NCC(O)COc1ccccc1)Nc1nncs1` (centres undefined) it is -50.2%.
The figure for `Cc1ccc(C(=O)NCCCNS(C)(=O)=O)cc1-n1cccc1` is -137%; for `CNC(=O)c1cn2cc(-c3ccc(F)cc3)n(CC=C(C)C)c(=O)c2n1` it is 39.1%; for `CC(O)Cc1cn(CC2CCN(c3nccc4occc34)CC2)nn1` (centres undefined) it is -39.4%.
Under `Cn1c(=O)c2c(n3ncnc13)NC(=O)CC2c1ccc(F)cc1` (centres undefined) stands -53.6%; under `COc1ccc(F)c(CN2CCCC(O)(CNCC(C)(C)C)C2=O)c1` (centres undefined), 50.2%; under `COc1ccc(CNC2CCN(c3ccccc3)C2)cc1O` (centres undefined), 40.9%.
For the compound `Cc1c(C)n(CC(O)CN2CCCCCC2)c2c(Cl)cccc12` (centres undefined), the INHIBITION came out at 51.6%.
`COCCN1CCC(CNC(=O)c2cc(Cl)c[nH]2)CC1`: the INHIBITION is given as -2.76%.
Under `Cc1csc(N2CCCN(C(=O)C3(C#N)CCCC3)CC2)n1` stands 63%.
Under `CN(C)c1ncc2c(n1)C1(CCN(Cc3ccccc3F)C1)COC2` (centres undefined) stands 4.25%; under `Cn1nccc1C(=O)N1CCCN(CCCc2ccccc2)CC1`, -14.1%; under `Cc1cc(C)c(CNC(=O)NCC2CCCO2)c(=O)[nH]1` (centres undefined), -64.8%.
As to `Cn1ccnc1CN1CCN(CC2CC2)[C@@H]2CS(=O)(=O)C[C@@H]21`, the INHIBITION was -222%.
The figure for `CCN(C)CC(=O)N1CCc2nc(NC)nc(C(=O)N3CCCC3)c2C1` is -14.4%; for `NC(=O)c1ccccc1Oc1cnc(C2CCCN2)cn1` (centres undefined) it is -95.3%.
Under `Cc1nccn1CCC1CCCCN1Cc1cccc(CCN)c1` (centres undefined) stands 59.8%; under `O=C(CCc1ccccc1)NCC1CCN(Cc2ccsc2)CC1`, 19.8%.
Under `COCC1Cn2nnc(-c3cnn(C)c3)c2CN1Cc1ccoc1` (centres undefined) stands 28.8%; under `Cc1cnc(C)c(Oc2ccc(Cl)c(CN3CCCC3)c2Cl)n1`, -31.4%.
With `Cc1ccccc1C(=O)N1C[C@@H]2CCN(c3cccnc3)C[C@@H]2C1`, the INHIBITION is recorded as -45.5%.
In the case of `CC(C)CN1CCC(NC(=O)c2ccc(F)cc2I)CC1`, the INHIBITION was 23.2%.
In the case of `O=C(O)Cn1ccc(=O)c2ccccc21`, the INHIBITION is on record as -123%.
Turning to `O=C(c1cccnc1SC/C=C/c1ccccc1)N1CC[C@H](O)C1`, the INHIBITION is listed as -66.8%.
In the case of `O=C(C1CCC1)N1CCC(C2CCN(Cc3ccc(Cl)cc3)C2)CC1` (centres undefined), the INHIBITION was found to be 65.6%.
The figure for `Cc1cccn2cc(CN3CCCC(c4noc(C5CC5)n4)C3)nc12` (centres undefined) is 54.6%; for `Cc1nc(CN2C(=O)C[C@H]3[C@H]2CCN3CC2CCOC2)cs1` (some centres undefined) it is -84.1%; for `Cc1cc(Oc2ccccc2F)nc(C2CCCCN2)n1` (centres undefined) it is 57.5%.
The figure for `Cc1nn(C)c(C)c1C1CCCN1Cc1nc(C)c2ccccc2n1` (centres undefined) is -19.2%; for `CCOCCCNC(=O)c1cc(C)nc(N2CCCCC2)n1` it is -133%.
Regarding `Cc1ccc(CN2CCC3(CCCN(Cc4ccc(F)c(F)c4)C3)C2)o1` (centres undefined), the INHIBITION is listed as 28.1%.
The figure for `Cc1nc(CNC(=O)Nc2ccc3c(c2)CCCC(=O)N3)sc1C` is -39.6%; for `CCOc1ncccc1CNc1nnc(C)c(C)c1C#N` it is 60%.
The figure for `Cc1nc(C)n(CC2CCCN2Cc2coc(-c3cccs3)n2)n1` (centres undefined) is -63.6%; for `COc1ccccc1CNC(Cc1cccs1)c1nc(C)c(C)s1` (centres undefined) it is 59.8%.
The figure for `CN(C)S(=O)(=O)NC1CCCc2c1cnn2-c1ccc(C(C)(C)C)cc1` (centres undefined) is -174%; for `CCC(=O)Nc1ccc2c(c1)C1(CCOCC1)CN2CCOC` it is -59.9%; for `c1cnc(N2CCC3(CCN(Cc4cccnc4)CC3)CC2)nc1` it is -71.4%.
As to `Cc1ccnc(NC(=O)CCc2cnn(C)c2C)c1`, the INHIBITION came out at -26.3%.
As to `Cc1ccc(CN(Cc2ccccn2)C(=O)[C@H]2CC[C@@H](N)C2)s1`, the INHIBITION is -57.1%.
Turning to `CCCNCc1cc2c(C)cc(C)cc2n2c(=O)n(C)nc12`, the INHIBITION was -36.8%.
The figure for `CNS(=O)(=O)c1cccc(C(C)NCc2ccc(C)c(C)c2)c1` (centres undefined) is 63.4%; for `CCN1CCCC(O)(c2nc(C)c(CCOc3ccc(F)cc3)s2)CC1` (centres undefined) it is 23.9%.
The figure for `CCc1cnc(C)nc1NCCN1CCOCC1` is -11.8%; for `Cc1cccc(CN2CCC3(CCN(c4ncccn4)C3)C2=O)c1` (centres undefined) it is -63.6%.
The figure for `CC(C)(C)C(N)C1=NC(=C2N=CN=N2)NO1` (centres undefined) is -49.9%; for `CCNC(=O)[C@@H]1C[C@H](N)CN1Cc1ccc(-c2cc[nH]n2)o1` it is -81.2%; for `CCCc1cc(CNC2CCN(c3cc(C)nc(N)n3)CC2)on1` it is -44.2%.
As for `OC(CNCCn1cccn1)c1cccc(F)c1` (centres undefined), the INHIBITION is -25.4%.
Under `Cc1cccc(C(=O)N2CCO[C@H]3[C@H](OCCN(C)C)CC[C@@H]32)n1` stands -57.1%.
The figure for `Cc1ccc(-c2nn(-c3cccc(F)c3)cc2CN(C)CCO)o1` is 50.5%; for `CSc1ccc(CNC2(c3ccc(F)cc3)CCOCC2)cc1` it is 31.4%.
Turning to `Cc1c[nH]nc1C1CCCN1Cc1ncc[nH]1` (centres undefined), the INHIBITION is 34.9%.
Under `Cc1ncnc2c1CCN(C(=O)N(C)C)CC2` stands -100%.
The figure for `O=C(NCc1cn2c(n1)CN(CC1CCOCC1)CC2)C1CCC1` is -14.2%.
The figure for `O=C1CCC2(CCCN(C(=O)c3cccnc3)CC2)N1` (centres undefined) is -40.9%; for `CN(C)[C@@H]1C[C@@H](CO)N(C(=O)Nc2ccc(SC(F)(F)F)cc2)C1` it is 7.77%.
For the compound `O=C1N[C@@H]2CCN(C(=O)C3CCC3)[C@@H]2C(=O)N1c1ccc(F)cc1`, the INHIBITION is given as 32%.
The figure for `CN(C)CC1(O)CCCN(C(=O)CCn2cc(Cl)cn2)C1` (centres undefined) is -101%.
In the case of `COc1cccc(CCC(=O)N2CCC[C@@H](N)[C@@H]2c2ccccc2F)c1`, the INHIBITION is on record as 68%.
Under `Cc1nc(C2CCCNC2)cc(N(C)CCc2cn[nH]c2)n1` (centres undefined) stands -151%.
Under `CN(C)CCN(C)c1nc(CCc2ccccc2)nc2c1cnn2C` stands 51.9%; under `COC1CCN(CCNC(=O)NC(C)c2ccc(F)c(F)c2)CC1` (centres undefined), 45.9%; under `CN(C)[C@@H]1CCN(S(C)(=O)=O)[C@H]1Cc1ccccc1`, 19.4%.
Under `CN1CCO[C@H]2CN(S(=O)(=O)c3ccc(C#N)cc3)C[C@H]21` stands -81.8%; under `COc1ccc(C(=O)NCC(c2cccn2C)N2CCCC2)cc1OC` (centres undefined), 28%; under `CC(Cn1cccn1)NC(=O)NCc1ccc(OC2CCCC2)nc1` (centres undefined), -90.4%.
As for `COc1ccccc1C(=O)N1CCNCC1C(N)=O` (centres undefined), the INHIBITION was -114%.
Under `CCOC1(C)C(=O)c2ccccc2N1Nc1ccccc1C(=O)CC` (centres undefined) stands -50.6%; under `CCS(=O)(=O)CCNc1nc(C2CCCC2)nc2c1cnn2C`, -115%; under `CC(C)c1cc(C2CCN(C(=O)Cn3nc4ccccc4n3)CC2)[nH]n1`, -107%.
The figure for `CC(C)CC(NCc1ccsc1)c1ccccn1` (centres undefined) is 60%; for `COc1cc2c(cc1CNC(=O)C(C)n1ccnc1C(C)C)OCCO2` (centres undefined) it is 11.4%; for `Cc1ccc(-c2noc(CN3CCC(N4CCNC4=O)CC3)n2)cc1` it is -63.1%.
Under `CC(=O)N[C@H]1CN(S(=O)(=O)N(C)Cc2ccccc2)C[C@@H]1C1CC1` stands -59.7%; under `O=C1N(Cc2ccc(F)cc2)CCCC12CCN(C1CCSCC1)C2` (centres undefined), 9.56%; under `COc1ccccc1CN1CC(OC)CN(C(=O)OCC(C)C)CC1=O` (centres undefined), -40.4%.
Regarding `CC(C(=O)N1CCc2sccc2C1)N1CCCN(C2CC2)CC1` (centres undefined), the INHIBITION was 22.7%.
Regarding `CCc1ccc(C(C)NC(=O)CN(C)Cc2ccc(C)o2)cc1` (centres undefined), the INHIBITION was 13.3%.
Turning to `CNS(=O)(=O)CCCN1CCCN(Cc2ccccc2)CC1C` (centres undefined), the INHIBITION is 59.7%.
As for `c1cc2c(cc1CSCc1noc(C3CC3)n1)OCCO2`, the INHIBITION is recorded as -17%.
The figure for `Cc1noc(C)c1-c1ccnc(C2CCNCC2)c1` is -51.7%; for `Cc1cc(N2CCCN(c3nc(C)nc(C)c3C)CC2)ccn1` it is 58%; for `O=C(c1ccoc1)N1CCO[C@]2(CCC[C@@H]2COCc2cccnc2)C1` it is -54.6%.
The figure for `Cc1cc(Nc2cnccn2)cc(C2CCCNC2)n1` (centres undefined) is -27.1%; for `O=C(c1cccc(-n2cccn2)c1)N1CCCOC(CN2CCCC2)C1` (centres undefined) it is 53.4%.
On to `N#Cc1ccc(F)c(CNC(=O)NC(CO)Cc2ccccc2)c1` (centres undefined), for which the INHIBITION is reported as -90.6%.
Under `COc1cc(N2C[C@@H]3COC[C@]3(COc3ncccc3F)C2)ncn1` stands -25.8%.
On to `Cc1c[nH]nc1C1CCCN1Cc1nccn1C` (centres undefined), for which the INHIBITION was 57.3%.
With `COc1cc(F)c(NCc2nc3ccccc3n2C)cc1OC`, the INHIBITION is on record as -381%.
For the compound `CCOC(=O)CC1(Nc2nc(C)nc3c2cnn3C)CCCCC1`, the INHIBITION is given as -25.2%.
The figure for `O=S1(=O)CCC(CNc2cc(-c3ccccc3)nc3ccnn23)C1` (centres undefined) is -47.3%; for `Cc1c[nH]c(CN2CCOC(c3ccc(Cl)cc3)C2)c(C)c1=O` (centres undefined) it is -11.4%.
Turning to `Cc1ccc2nc(C)cc(NCCNS(=O)(=O)c3cccnc3)c2c1`, the INHIBITION is reported as 62.9%.
The figure for `COc1cccc(C2CCCN2CCCNS(C)(=O)=O)c1` (centres undefined) is -0.589%; for `CC(C)(C)n1nc(C2CC2)cc1C(=O)NC1CCN(CC(N)=O)CC1` it is -56.9%.
For `Cc1nonc1CN(C)c1nc(-c2cccnc2)nc2c1CCNC2`, the INHIBITION was 69.5%.
The figure for `CS(=O)(=O)NCCN(CCCO)C1CCc2ccccc21` (centres undefined) is -55.5%; for `c1ccc2c(NC3CCc4ncnn4C3)ncnc2c1` (centres undefined) it is -38%.
The figure for `Cc1cc(N2CCCC2)nc(CNS(=O)(=O)Cc2ccccc2)n1` is -63.1%; for `Cc1cccc(C(C(=O)N(C)Cc2ccco2)N(C)C)c1` (centres undefined) it is 66.7%.
Under `CCC(Nc1nc(C)nc2onc(C)c12)c1nc(C)c(C)s1` (centres undefined) stands -38.1%; under `COc1ncccc1CN1C[C@@H]2COC[C@]2(COc2cccnc2)C1`, -33.8%.
As to `Cc1cc(N2CCCC(O)(CN(C)C)CC2)nc(-c2ccccc2)n1` (centres undefined), the INHIBITION is listed as 57.4%.
As for `CS(=O)(=O)NCCCN1CCCC1Cc1ccccc1` (centres undefined), the INHIBITION amounted to -29%.
Under `COc1ccccc1-c1ncc(CN2CCCC(CCC(N)=O)C2)s1` (centres undefined) stands -43.7%.
For `CCc1n[nH]c(C(=O)N2CCN(c3ccc4ccccc4c3)CC2)c1C`, the INHIBITION is recorded as -8.02%.
